Each structure is given as a SMILES string.

The target of this assay is Glucose transporter (Leishmania mexicana) (UniProt O61059). Description: ST_JUDE_LEISH: Cytotoxicity at 2uM final concentration against transgenic Leishmania Mexicana promastigotes LmGT2 that are glucose transport deficient and complemented with the L. Mexicana glucose transporter 2. Activity is measured by DNA content using SYBR green in vitro. The assay is classed as functional.
In the case of `COc1c(C2CCN(CCCCNC(=O)c3ccc(-c4ccc(C(F)(F)F)cc4)c(C(=O)OC(C)C)c3)CC2)ccc2c1CCCC2`, the inhibition came to 0.91%.

As for `COc1cccc(NC(=O)COc2ccc(C(=O)Nc3nc4ccccc4[nH]3)cc2)c1`, the inhibition was -1.7%.

As to `N#Cc1cccc(C(=O)Nc2cccc(-c3ccc(CN4CCC(O)CC4)cc3)c2)c1`, the inhibition came out at 0.83%.

In the case of `Cc1cc(=NN=Cc2ccc(F)cc2)c2cc(F)ccc2[nH]1`, the inhibition is -7.33%.

Regarding `COc1ccc2ccccc2c1CCCCN1CCN(CC(c2ccc(F)cc2)N2CCN(C(C)C)CC2)CC1` (stereo unspecified), the inhibition worked out at 12.3%.

With `Cc1cc(N2CCNCC2)c2cc(NC(=O)Nc3ccc(Cl)c(Cl)c3)ccc2n1`, the inhibition is 3.64%.

In the case of `CCc1nc(N)nc(N)c1-c1ccc(F)c(F)c1`, the inhibition worked out at 3.74%.

`O=C(/C=C/c1ccc(Cl)c(Cl)c1)NCCCCCN1CCCC(CNC(=O)c2sc3ccccc3c2Cl)C1` (stereo unspecified): the inhibition turned out to be 1.79%.

On to `COc1ccc2nc(N)nc(C)c2c1`, for which the inhibition turned out to be 2.78%.

Regarding `O=C(Nc1ccc(-c2cccc(-c3nc4cc(C(F)(F)F)ccc4[nH]3)c2)cc1)c1ccc(=O)[nH]n1`, the inhibition turned out to be 2.97%.

Consider `Nc1ncc(-c2cn[nH]c2)cc1-c1nc2cc(Cl)cnc2[nH]1`, for which the inhibition was found to be 1.93%.

Consider `Cc1cnc(C(=O)Nc2cccc(-c3csc(-c4nc5ccccc5[nH]4)c3)c2)cn1`, for which the inhibition came to 3.93%.

For `CCCOc1cc(O)c(-c2[nH]nc(C)c2Oc2ccccc2)cc1CC`, the inhibition is -1%.

In the case of `CCCCc1ccc2[nH]c(NC(=O)OC)nc2c1`, the inhibition was determined as 9.56%.

In the case of `Fc1ccc2[nH]cc(CCNCc3ccc(-c4cccc(-c5nc6ccccc6[nH]5)c4)cc3)c2c1`, the inhibition is 3.56%.

On to `CN1CCCC(CN2CCN(Cc3cccc(-c4cccc(-c5nc6ccccc6[nH]5)c4)c3)CC2)C1` (stereo unspecified), for which the inhibition is -0.86%.

The inhibition is the change of the read-out against control, counted positive when it falls.

The values are drawn from ChEMBL document CHEMBL3433997, “St. Jude Leishmania screening dataset” (2016).
